The results in this text go back to the supplement of paper PMC8866396.

± gives the standard deviation of the averaged measurements.

This experiment relates to IL-6-GFP PC-9GR. Kind of experiment: cell viability (CCK-8 OD) relative to DMSO control (fraction of control); higher = more viable cells. The following applies: compound concentration: 10 uM; treatment time: 48 h. The procedure, abridged: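 In 96-well plates, 3000 cells/well of PC-9 or PC-9GR lung cancer cells with lentiviral IL-6-GFP overexpression received each compound of a purchased 510-compound library at a final 10 μM for 48 h. Viability, measured by CCK-8 absorbance, is each well's optical density relative to the vehicle control well. Data come from two independent replicates.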
`CCS(=O)(=O)N1CC(CC#N)(n2cc(-c3ncnc4[nH]ccc34)cn2)C1.O=P(O)(O)O` [Baricitinib phosphate]: the cell viability is 0.391 ± 0.7.

In turn, `Cc1nc2ccc(CN(C)c3ccc(C(=O)NC(CCC(=O)O)C(=O)O)s3)cc2c(=O)[nH]1` (stereo not given) [Raltitrexed] registered a cell viability of 0.5349 ± 0.0032.

Compound `CC(=O)OC1CCC2(C)C(=CCC3C2CCC2(C)C(c4cccnc4)=CCC32)C1` (stereo not given) [Abiraterone Acetate] returned a cell viability of 1.48 ± 0.41.

With `CNNCc1ccc(C(=O)NC(C)C)cc1.Cl` [Procarbazine HCl], the cell viability was 1.02 ± 0.16.

Compound `COC(=O)c1cc(OC)c2c(c1-c1c(CO)cc(OC)c3c1OCO3)OCO2` [Bicyclol] displayed a cell viability of 1.16 ± 0.29.

`CCC1(O)CC2CN(CCc3c([nH]c4ccccc34)C(C(=O)OC)(c3cc4c(cc3OC)N(C)C3C(O)(C(=O)OC)C(OC(C)=O)C5(CC)C=CCN6CCC43C65)C2)C1.O=S(=O)(O)O` (stereo not given) [Vinblastine sulfate] displayed a cell viability of 0.475 ± 0.069.

`Cn1c(=O)cc(N2CCCC(N)C2)n(Cc2cc(F)ccc2C#N)c1=O` (stereo not given) [Trelagliptin]: the cell viability came out at 1.09 ± 0.15.

`CC(=O)[N-]S(=O)(=O)c1ccc(N)cc1.[Na+]` [Sulfacetamide Sodium] registered a cell viability of 0.982 ± 0.12.

In turn, `COC(c1ccccc1)(c1ccccc1)C(Oc1nc(C)cc(C)n1)C(=O)O` (stereo not given) [Ambrisentan] returned a cell viability of 1.22 ± 0.077.

As to `COc1cccc2c1C(=O)c1c(O)c3c(c(O)c1C2=O)CC(O)(C(=O)CO)CC3OC1CC(N)C(O)C(C)O1.Cl` (stereo not given) [Doxorubicin (Adriamycin) HCl], the cell viability stood at 0.159 ± 0.12.

Take `Nc1nc(=O)c2c(CCc3ccc(C(=O)NC(CCC(=O)[O-])C(=O)[O-])cc3)c[nH]c2[nH]1.[Na+].[Na+]` (stereo not given) [Pemetrexed]: the cell viability came out at 0.483 ± 0.064.

Regarding `COc1ccc2c(c1)nc(S(=O)Cc1ncc(C)c(OC)c1C)[n]2[Na]` (stereo not given) [Esomeprazole sodium], the cell viability was determined as 1.26 ± 0.2.

Regarding `CS(=O)(=O)n1cc2c(n1)CN(C1COC(c3cc(F)ccc3F)C(N)C1)C2` (stereo not given) [Omarigliptin (MK-3102)], the cell viability is 0.931 ± 0.14.

Consider `N#CC1CC2CC2N1C(=O)C(N)C12CC3CC(CC(O)(C3)C1)C2.O` (stereo not given) [Saxagliptin hydrate], for which the cell viability came to 0.79 ± 0.18.

The compound `CC1(C)OC2CC3C4CCC5=CC(=O)C=CC5(C)C4(F)C(O)CC3(C)C2(C(=O)CO)O1` (stereo not given) [Triamcinolone Acetonide] returned a cell viability of 1.15 ± 0.023.

Turning to `CN(C)CCOC(c1ccc(Cl)cc1)c1ccccn1.O=C(O)/C=C\C(=O)O` (stereo not given) [CarbinoxaMine Maleate], the cell viability came out at 1.2 ± 0.26.

As to `Cc1cn(-c2cc(NC(=O)c3ccc(C)c(Nc4nccc(-c5cnccn5)n4)c3)cc(C(F)(F)F)c2)cn1` [Radotinib], the cell viability is 0.7942 ± 0.0035.

For `CCCCC(CC)CN1CN(CC(CC)CCCC)CC(C)(N)C1` (stereo not given) [Hexetidine], the cell viability came out at 1.58 ± 0.49.

For the compound `C=CC1=C(C)c2cc3nc(cc4[nH]c(cc5[nH]c(cc1n2)c(C)c5C=C)c(C)c4CCC(=O)O)C(CCC(=O)O)=C3C` [Protoporphyrin IX], the cell viability was found to be 0.345 ± 0.26.

Consider `O=NN(CCCl)C(=O)NC1CCCCC1` [Lomustine], for which the cell viability was 1.05 ± 0.07.

Regarding `O=C(/C=C/C=C/c1ccc2c(c1)OCO2)N1CCCCC1` [Piperine], the cell viability was determined as 1.33 ± 0.093.

`N#Cc1ccc(C2CCCc3cncn32)cc1` (stereo not given) [Fadrozole] returned a cell viability of 0.6645 ± 0.0044.

In the case of `O=C(O)CCc1nc(-c2ccccc2)c(-c2ccccc2)o1` [Oxaprozin], the cell viability is 0.9414 ± 0.0067.

Take `CCc1cc2c(cc1N1CCC(N3CCOCC3)CC1)C(C)(C)c1[nH]c3cc(C#N)ccc3c1C2=O`: the cell viability amounted to 0.732 ± 0.081.

Take `NC(CO)(CO)CO` [Trometamol]: the cell viability was 0.932 ± 0.18.

Compound `CO/N=C(\C(=O)NC1C(=O)N2C(C(=O)OCOC(=O)C(C)(C)C)=C(C)CSC12)c1csc(N)n1.Cl` (stereo not given) [Cefetamet pivoxil hydrochloride] returned a cell viability of 1.25 ± 0.28.

`C/C=C(/C)C(=O)OC1C(OC(C)=O)C2(CO)C(O)CC3(C)C(=CCC4C5(C)CCC(OC6OC(C(=O)O)C(OC7OC(CO)C(O)C(O)C7O)C(O)C6OC6OC(CO)C(O)C(O)C6O)C(C)(CO)C5CCC43C)C2CC1(C)C` (stereo not given) [Escin]: the cell viability is 0.999 ± 0.079.

`CC(C(=O)O)c1ccc(CC2CCCC2=O)cc1` (stereo not given) [Loxoprofen]: the cell viability amounted to 1.04 ± 0.028.

For `Cc1c(O)c(C)c2c(c1O)C(=O)CC(c1ccc(O)cc1)O2` (stereo not given) [Farrerol], the cell viability came to 1.19 ± 0.11.

Turning to `O=c1ccc2ccc(O)c(O)c2o1` [Daphnetin], the cell viability was found to be 1.303 ± 0.0056.
